In the library only some 9.2% were active in any assay of this set; here they are far more common.
ELG1 DNA repair: blocks ELG1-dependent DNA repair in HEK293T cells; AID 504467; 330,000 tested, 2.3% active; HEK293T ELG1-luciferase reporter, luminescence, 16 h; DNA damage induced by 5-fluorouridine; Potency, µM (highest dose often 46.1 µM), for the others: at the highest dose activity change, negative = inhibition, hits mostly inhibitors; note: % is set by controls: 0 for no effect and ±100 for the full control effect; nearly all actives have a fitted effect of over 55% in size
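DMSO vehicle served as the neutral condition. Each well held 2,000 cells given 5-fluorouridine plus compound; after 16 hr at 37 °C/5% CO2, ONE-Glo was added and luciferase measured 30 min later.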
ELG1 genotoxic: genotoxicity induction in ELG1-luciferase HEK293T cells | Potency, µM (titrated, usually from 46 µM), without a hit: at the highest dose activity change, positive = activation, usual class: activators | 330,000 tested, 1.3% active | AID 504466 | HEK293T ELG1-luciferase reporter, luminescence, 16 h; note: % of control where 0% means no effect; nearly all actives have a fitted effect of over 60% in size
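Step 1: seed 2,000 HEK293T ELG1-luciferase cells per well. Step 2: add compound or DMSO, incubate 16 hr at 37 °C. Step 3: ONE-Glo, 30 min at room temperature, read luminescence.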
SMN2 splice up: SMN2 splice variant enhancement. HEK293 SMN2-luciferase splicing reporter, luminescence, 30-36 h. AID 1458. Potency, µM (top dose mostly 46.1 µM), for inactives: at the top dose activity change, positive = activation, actives largely listed as activators. 210,000 tested, 2.8% active; note: % of control where 0% means no effect; nearly all actives have a fitted effect of over 55% in size
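HEK293 cells carry an SMN2 minigene-luciferase reporter in which exon 7 inclusion puts luciferase in frame. Cells were seeded at 2000 cells/well, attached for 10-12 hours, then exposed to compounds for 30-36 hours at 37C before ONE-Glo luminescence.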
FLuc counter: inhibits or activates purified firefly luciferase, miR-21 counter-screen | P08659 | purified FLuc, Km substrates, luminescence inhibition | Potency, µM (series often up to 57.5 µM), for the others: top-dose activity change, negative = inhibition, most hits filed as inhibitors | 360,000 tested, 6.9% active | AID 588342;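 note: plate controls were vehicle for no effect and reference inhibitor for full effect; nearly all actives have a fitted effect of over 55% in size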
Target sequence (P08659 whole entry, looked up): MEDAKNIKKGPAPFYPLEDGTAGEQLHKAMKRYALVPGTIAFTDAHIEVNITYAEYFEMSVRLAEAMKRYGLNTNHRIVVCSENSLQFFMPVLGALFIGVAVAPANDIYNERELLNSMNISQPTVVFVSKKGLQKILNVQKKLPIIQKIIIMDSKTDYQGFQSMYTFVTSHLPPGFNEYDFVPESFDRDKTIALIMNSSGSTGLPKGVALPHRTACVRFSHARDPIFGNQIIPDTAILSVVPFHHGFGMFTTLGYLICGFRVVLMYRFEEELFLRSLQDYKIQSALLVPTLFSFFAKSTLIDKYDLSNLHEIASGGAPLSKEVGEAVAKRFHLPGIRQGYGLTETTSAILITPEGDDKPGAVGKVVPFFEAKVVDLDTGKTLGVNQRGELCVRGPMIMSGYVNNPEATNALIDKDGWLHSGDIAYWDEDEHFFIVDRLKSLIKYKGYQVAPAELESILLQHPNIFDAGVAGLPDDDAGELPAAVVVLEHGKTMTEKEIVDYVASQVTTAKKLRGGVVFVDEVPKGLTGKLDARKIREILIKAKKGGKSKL
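Biochemical qHTS of compounds, final roughly 60 µM downward over six points, against 10 nM purified firefly luciferase using Km concentrations of substrates (10 uM D-luciferin, 10 uM ATP) in Tris acetate pH 7.5 buffer; luminescence output.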
Rab9 prom act: Rab9 promoter activation; Huh7 Rab9 promoter-luciferase reporter, luminescence, 24 h; Potency, µM (titrated, usually from 9.22 µM), for the others: top-dose activation, negative = inhibition, usual class: activators; 320,000 tested, 2.8% active; note: % of control where 0% means no effect; nearly all actives have a fitted effect of over 60% in size
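Rab9 promoter-driven luciferase in stably transfected Huh7 cells; 1500 cells/well rested 2 h, exposed to compound in DMSO for 24 h at 37 °C, 5% CO2. Luminescence read 10 min after adding luciferase reagent at ambient temperature.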
NPC1 prom act: activators of NPC1 promoter. Huh7 NPC1 promoter luciferase reporter, 24 h. Potency, µM (doses to about 9.22 µM), for inactives: top-dose activation, hits mostly activators. 320,000 tested, 2.4% active. AID 485313; note: % of control where 0% means no effect; nearly all actives have a fitted effect of over 60% in size
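Luminescence read-out of NPC1 promoter-driven luciferase in stably transfected Huh7 cells; compounds delivered in DMSO and left 24 h at 37C, 5% CO2, qHTS titration format.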
* hit, by the source's call; ? = inconclusive; . = no result shown; [ ] = remark or other dose. Calls come from the whole dose curve; as a rule, active = well fitted curve in the direction sought with a large enough effect; inconclusive = small, poorly fitted or top-dose-only effect, or another doubt; inactive = no such curve, though single readings can be large; an effect the other way counts as inactive or inconclusive. Potency is the fitted concentration of half-maximal effect.

SMILES	ELG1 DNA repair	ELG1 genotoxic	SMN2 splice up	FLuc counter	Rab9 prom act	NPC1 prom act
Cc1ccc(C)c(NC(=O)C2CCCN(S(=O)(=O)c3c(C)nn(C)c3C)C2)c1 (stereo not given)	9%	-2%	.	-1%	-1%	-2%
O=C(Nc1cc(N2CCOCC2)ncn1)c1ccc(F)cc1	?	6%	.	?	?	14%
O=C(CSc1nnc(NC(=O)c2cccc(F)c2)s1)NC1CC1	0%	21%	.	15µM*	5%	20%
O=C(CCN1C(=O)/C(=C\C=C\c2ccccc2)SC1=S)Nc1ccc(C(=O)O)cc1	?	?	.	0.95µM*	29%	?
O=C(CSc1nnc(CNC(=O)c2cccc(C(F)(F)F)c2)o1)NC1CCCC1	0%	8%	.	5%	4%	-1%
COc1ccccc1C(=O)NCCNc1nc2cc(C)cc(C)c2cc1C#N	9.2µM*	-11%	.	-14%	2%	-8%
CC[n+]1ccccc1/C=C/c1ccc(N(C)C)cc1	?	-2%	-54%	-10%	-34%	-40%
COc1ccc(C)cc1NC(=S)NNC(=O)c1c(Br)cnn1C	?	-5%	-9%	27µM*	1%	5%
N#C/C(=C\c1ccc(-c2ccccc2C(=O)O)o1)c1nc2ccccc2[nH]1	?	12%	-6%	12µM*	0%	6%
COc1ccc(OC)c(S(=O)(=O)N2CCC(C(=O)N3CCCCCC3)CC2)c1	7%	5%	.	2%	0%	2%
CCN(CC)S(=O)(=O)c1ccc2c(c1)nc(SCC(=O)NCC1CCCO1)n2CC (stereo not given)	6%	-7%	.	4%	0%	0%
Cc1[nH]n(-c2ccccc2)c(=O)c1/C=N\NC(=O)C1COc2ccccc2O1 (stereo not given)	?	?	-56%	1.9µM*	?	?
CC1CCc2c(sc(NC(=O)Cn3nc(C(=O)O)c4ccccc4c3=O)c2C#N)C1 (stereo not given)	?	5%	.	12µM*	-5%	12%
COc1ccc(C(=O)c2c(C(F)(F)F)oc3c2C(=O)c2ccccc2C3=O)cc1OC	3.7µM*	-30%	-64%	-5%	-25%	-35%
Cc1nc2nc(SCC(=O)NCCCN3CCCC3)nn2c(C)c1Cc1ccccc1Cl	?	0%	.	0%	-1%	-9%
O=C(O)CCC(=O)Nc1ccc(-n2ccc(C(F)(F)F)n2)cc1	?	15%	.	-4%	-1%	-1%
CCOC(=O)N/N=C\C=C\c1ccc2c(c1)OCO2	?	?	-8%[1.84 µM]	13µM*	3.2µM*	?
O=C(O)c1cccc(NC(=O)c2ccc3c(c2)C(=O)N(c2ccccc2)C3=O)c1	?	4%	.	0.27µM*	-2%	2%
COC(=O)C(C)N1C(=O)S/C(=C\c2cc(C)n(-c3ccccn3)c2C)C1=O (stereo not given)	?	1.6µM*	-59%	2.7µM*	2µM*	2µM*
CC(=O)Nc1ccc(N/C=C/C(=O)c2ccc(C)cc2)cc1	?	-2%	.	-19%	20%	?
CCOC(=O)N1CCc2c(sc(NC(=O)c3ccc(Cl)s3)c2C(N)=O)C1	-13%	-10%	-92%	11µM*	2%	-1%
S=C(NCc1ccc(Cl)cc1)Nc1ccc(Cl)cc1Cl	11%	1%	1%	2%	-7%	0%
Cc1cccc(C)c1NC(=O)/C(C#N)=C/c1ccc(-c2ccc(C(=O)O)cc2)o1	?	?	.	12µM*	2.5µM*	0.63µM*
COC(=O)Nc1ccc(S(=O)(=O)N2CCCC(C(=O)Nc3cccnc3)C2)cc1 (stereo not given)	-24%	-6%	12%	-2%	-3%	-3%
Brc1ccccc1-n1nnc(-c2cccnc2)n1	?	10%	.	17µM*	?	?
SMILES	ELG1 DNA repair	ELG1 genotoxic	SMN2 splice up	FLuc counter	Rab9 prom act	NPC1 prom act
CCCOc1cccc(C(=O)Nc2cc(-c3ccccc3)no2)c1	.	.	14µM*	6µM*	.	.
O=C(O)c1ccc2c(c1)OCCOCCOCCOCCOCCO2	14%	-2%	.	0%	1%	-6%
CCN(CC)c1ccc(/C=C(/C#N)C(=O)NCc2ccccc2)o1	?	15%	.	24µM*	?	23%
NC(=O)C1CCN(c2nc(-c3ccc4occc(=O)c4c3)cs2)CC1	-17%	4%	.	?	2.5µM*	?
Clc1ccc(-c2nnn(Cc3nc4ccccc4s3)n2)cc1	?	?	14%	19µM*	16%	8%
N/C(=N\OC(=O)c1ccc2c(c1)OCO2)c1ccc(Cl)cc1	?	?	?	0.85µM*	?	2.8µM*
Cc1c(C(=O)N2CCCC2)c(S(=O)(=O)NCCc2ccccc2)c(C)n1C	1%	0%	.	-1%	8%	-1%
Cc1ccc(S(=O)(=O)N2CCCCC2)cc1C(=O)N(CCc1ccccc1)Cc1ccccc1	-18%	-5%	.	5%	-3%	1%
Cc1nc2nc(NC(=O)CC(C)C)[nH]n2c(=O)c1Cc1ccccc1	.	.	16%	-19%	.	.
Cc1c(C(=O)Nc2cc(F)cc(F)c2)cnn1-c1ccccc1	?	?	.	7.6µM*	2.5µM*	1.3µM*
CN(C)CCCN(C(=O)c1sc2ccccc2c1Cl)c1nc2ccc(F)cc2s1	?	?	18µM*	4.8µM*	-4%	-2%
CC(=O)c1cccc(Nc2nc(-c3ccccc3)nc3ccccc23)c1	23µM*	-15%	.	2%	1%	2%
O=C(O)CN1C(=O)/C(=C/C=C/c2ccccc2)SC1=S	8%	0%	4%	2.7µM*	63%	?
CN(CC(=O)Nc1ccc(Cl)c(S(=O)(=O)N2CCOCC2)c1)C(=O)c1ccc(C#N)cc1	?	-1%	.	6%	-7%	0%
CCOc1ccc(-c2nc(CSCC(=O)N3CCN(c4cccc(OC)c4)CC3)c(C)o2)cc1	?	-9%	-97%	24µM*	-8%	2%
C/C(=N\NC(=O)c1cccc([N+](=O)[O-])c1)c1ccco1	?	4%	.	-12%	1%	2%

Source: PubChem BioAssay
